Laboratory results as given in PubChem BioAssay (Tox21).
Values without a mark were called inactive. Records with an inconclusive call do not appear. A call without a number means that no potency is given here. Calls of active or inactive are those of the source. Unless noted, calls come from the whole dose curve; as a rule, active = well fitted curve in the direction sought with a large enough effect in the repeat runs; inconclusive = weak or mixed curves; inactive = no such curve, though single readings can be large; an effect the other way counts as inactive or inconclusive.

Experiments:
[1] = qHTS assay to identify small molecule agonists of the hypoxia (HIF-1) signaling pathway - cell viability counter screen (AID 1224844; calls by dose curve; note: nearly all actives have a fitted effect of over 50% in size; note: potency is the fitted concentration of half-maximal effect)
How it was run: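 HRE-bla ME-180; 0.5% dFBS; cpd 17 h, 37C, 5% CO2; CellTiter-Glo lum., 30 min RT, post-FRET read, same wells.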

[2] = qHTS assay to identify small molecule agonists of the hypoxia (HIF-1) signaling pathway (AID 1224846; active = well fitted activation curve with a large enough effect in the signal ratio in the repeat runs, not every such curve was filed as active; the % refers to the signal ratio)
How it was run: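 Reporter induction in HRE-bla ME-180 cells is taken as agonism: cells sit 5 hrs after plating, receive compounds or DMSO only, incubate 17 hrs at 37C under 5% CO2, and are loaded with CCF4-AM for beta-lactamase FRET measurement.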

[3] = qHTS assay to identify small molecule agonists of H2AX - cell viability counter screen (AID 1224847; calls by dose curve; note: nearly all actives have a fitted effect of over 30% in size; note: potency is the fitted concentration of half-maximal effect)
How it was run: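 Cells plated first: CHO-K1, 1000 per well in 10% FBS medium, incubated overnight at 37C. Then 15-point compound titration added (final DMSO 0.76%) for 3 hr. Finally CellTiter-Glo added and luminescence read.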

[4] = qHTS assay to identify small molecule antagonists of the estrogen related receptor (ERR) signaling pathway from Tox21 library (AID 1224848); note: nearly all actives have a fitted effect of over 50% in size; note: potency is the fitted concentration of half-maximal effect
How it was run: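 Quantitative high-throughput format: ERR reporter cells (2,000/well) pre-incubated 6 h, treated 18 h at 37 C with compounds in DMSO alongside positive and negative controls, then read by ONE-Glo luminescence.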

[5] = qHTS assay to identify small molecule agonists of the estrogen related receptor (ERR) signaling pathway from Tox21 library (AID 1224849; calls by dose curve; note: nearly all actives have a fitted effect of over 15% in size); settings: ERR reporter cell line, ONE-Glo luciferase, 18 h; at 92.4 µM (top of the series) unless noted
How it was run: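 Tox21 compounds tested for ERR agonism in an NTP reporter cell line: 18 h treatment at 37 C, then ONE-Glo luminescence.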

[6] = qHTS RealTime-Glo MT Cell Viability Assay in HepG2 cells - 24 hour (AID 1224867); note: nearly all actives have a fitted effect of over 50% in size; note: potency is the fitted concentration of half-maximal effect
How it was run: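 Luminescence read-out: viable HepG2 cells reduce a prosubstrate to a NanoLuc substrate, giving a signal proportional to live cell number. Reads taken at 0, 8, 16, 24, 32 and 40 h of compound exposure at 37 C.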

[7] = qHTS RealTime-Glo MT Cell Viability Assay in HEK293 cells - 32 hour (AID 1224868); note: nearly all actives have a fitted effect of over 50% in size; note: potency is the fitted concentration of half-maximal effect
How it was run: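 Nonlytic real-time viability readout: viable cells convert prosubstrate to NanoLuc substrate, giving luminescence proportional to live cell number. HEK293, 600 cells/well, compound added after 5 h, continuous culture at 37 C.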

[8] = A CellTox Green Cytotoxicity Assay to monitor cytotoxicity in HEK293 cells - 0 hour (AID 1224869); note: nearly all actives have a fitted effect of over 50% in size
How it was run: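 Tox21 screen in HEK293: membrane-impermeant cyanine dye fluoresces on binding dead-cell DNA; compound pinned 5 h post-seeding, plates held at 37 C, signal read repeatedly through 40 h.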

[9] = qHTS assay to identify small molecule agonists of H2AX (AID 1224845; active = well fitted activation curve with a large enough effect in the signal ratio in the repeat runs, not every such curve was filed as active; the % refers to the signal ratio; note: potency is the fitted concentration of half-maximal effect)
How it was run: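 Wild-type CHO-K1 cells, plated overnight, exposed 3hr at 37C to 15 concentrations (0.76% DMSO final). Lysed, then HTRF anti-pH2AX (S139) cryptate and anti-H2AX-d2 antibodies, 24 hr room temperature; 665/620 nm emission read.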

Structure (SMILES)	Potency [1]	outcome [2]	Potency [3]	Potency [4]	activity change, positive = activation [5]	Potency [6]	Potency [7]	Potency [8]	Potency [9]
CC(=O)Nc1ccc(C)cc1C	inactive	inactive	inactive	inactive	0.262%	inactive	inactive	inactive	
O=C1c2ccccc2C(=O)C1c1nc2ccccc2c(Br)c1O	inactive		inactive			inactive	inactive	inactive	inactive
OCCOCC#CCOCCO	inactive	inactive	inactive			inactive	inactive	inactive	inactive
COc1cc(Nc2c(C#N)cnc3cc(OCCCN4CCN(C)CC4)c(OC)cc23)c(Cl)cc1Cl	inactive	inactive	55.2 µM (active)				8.49 µM (active)	inactive	7.8 µM (active)
Cc1cccc(N(C)C(=S)Oc2ccc3c(c2)CCC3)c1	inactive	inactive			-21.2% [at 42.5 µM]	inactive	inactive	inactive	inactive
CC(=O)OCCN(CCOC(C)=O)c1ccc(N=Nc2ccc([N+](=O)[O-])cc2C#N)cc1	inactive	inactive	50.5 µM (active)	61.1 µM (active)	-46.9%	inactive		inactive	
CCOC(C)=O	inactive	inactive	inactive			inactive	inactive	inactive	inactive
CN1C(C(=O)Nc2ccccn2)=C(O)c2sccc2S1(=O)=O	inactive	inactive	inactive			inactive	inactive	inactive	inactive
C[C@@H]1CN(CCCn2c3ccccc3c3ccccc32)C[C@H](C)N1	21.3 µM (active)	inactive			-72.9% [at 42.5 µM]	23.9 µM (active)	26.8 µM (active)		inactive
O=c1cc(-c2ccccc2)oc2cc(O)cc(O)c12	inactive							inactive	inactive
COc1ncnc(NS(=O)(=O)c2ccc(N)cc2)c1OC	inactive		inactive	inactive	1.61% [at 42.5 µM]	inactive	inactive	inactive	inactive
CC1(C)[C@H](C(=O)O)N2C(=O)C[C@H]2S1(=O)=O	inactive	inactive	inactive	inactive	5.98% [at 42.5 µM]	inactive	inactive	inactive	
CCCCCCCCCCCCCCN(CCO)CCO	49 µM (active)		89.8 µM (active)	61.1 µM (active)	-78.9%	21.9 µM (active)	21.9 µM (active)	inactive	inactive
CC/C=C1/OC(=O)c2ccccc21	inactive	inactive	inactive		-1.59%	inactive	inactive	inactive	
O=C(O)c1ccc(OCCCOc2ccc(C(=O)O)cc2)cc1	inactive	inactive	inactive	inactive	7.07% [at 42.5 µM]	inactive	inactive	inactive	
Nc1nnc(-c2ccc([N+](=O)[O-])o2)o1	inactive	inactive	inactive				inactive	inactive	inactive
CCCCCC#CC(=O)OC	inactive	inactive	inactive			inactive		inactive	inactive
CCCCC(CC)COP(=O)(O)O (stereo unspecified)	12.5 µM (active)	inactive	inactive			inactive		inactive	inactive
C=C(C)[C@@H]1CCC2=CCC[C@@H](C)[C@]2(C)C1	inactive	inactive	inactive	inactive	-7.47%	inactive	inactive	inactive	

Structure (SMILES)	Potency [1]	outcome [2]	Potency [3]	Potency [4]	activity change, positive = activation [5]	Potency [6]	Potency [7]	Potency [8]	Potency [9]
CC(=O)[C@H]1[C@H](C#N)C[C@H]2[C@@H]3CC=C4C[C@@H](O)CC[C@]4(C)[C@H]3CC[C@@]21C	inactive				-13.1% [at 42.5 µM]	inactive		inactive	inactive
O=C1c2ccccc2C(=O)C1c1ccc(Br)cc1	inactive	inactive	inactive		99.8% [at 42.5 µM] (active)	inactive	inactive	inactive	
O=C(O)c1cccc(-c2noc(-c3ccccc3F)n2)c1	inactive	inactive				inactive	inactive	inactive	inactive
COC(=O)[C@H]1[C@H]2C[C@@H]3c4[nH]c5cc(OC)ccc5c4CCN3C[C@H]2C[C@@H](OC(=O)/C=C/c2ccc(O)c(OC)c2)[C@@H]1OC	inactive	inactive	inactive	10.6 µM (active)	-35.3% [at 42.5 µM]	inactive			
CN1CCCN=C1COC(=O)C(O)(c1ccccc1)C1CCCCC1 (stereo unspecified)	inactive		inactive	inactive	6.85% [at 42.5 µM]	inactive	inactive	inactive	inactive
CCCC(=O)C(=O)O	inactive	inactive	inactive			inactive	inactive	inactive	inactive
O=C1C(=O)c2ccccc2C(O)=C1C1CCC(c2ccc(Cl)cc2)CC1 (stereo unspecified)	inactive	inactive	inactive	10.6 µM (active)	0.683% [at 42.5 µM]	inactive	inactive	inactive	
CN1C(=O)OC(C)(C)C1=O	inactive		inactive	inactive	4.82%	inactive	inactive	inactive	inactive
CCCCCC[C@@H](O)C/C=C\CCCCCCCC(=O)OCC(O)CO (stereo partly specified)	inactive	inactive	inactive		-2.03%	inactive	inactive	inactive	
CN(C(=O)CN(CCO)CC(=O)N(C)C(C)(C)Cc1ccccc1)C(C)(C)Cc1ccccc1	inactive				-27.5% [at 42.5 µM]		19 µM (active)	inactive	inactive
Cc1ccc(Cl)c(Nc2ccccc2C(=O)O)c1Cl	inactive		inactive			inactive	inactive	inactive	inactive
CC(C)COCC(CN(Cc1ccccc1)c1ccccc1)N1CCCC1 (stereo unspecified)			43.8 µM (active)			23.9 µM (active)	10.7 µM (active)	inactive	49.2 µM (active)
Brc1cc2ccccc2c2ccccc12	44 µM (active)				-24%	inactive		inactive	
C[C@@H](O)[C@H]1C(=O)N2C(C(=O)O)=C([C@H]3CCCO3)S[C@H]12	inactive	inactive	inactive			inactive	inactive	inactive	
COC(=O)c1nc(Cl)c(Cl)nc1N	13.4 µM (active)				-72.9% [at 42.5 µM]		5.35 µM (active)	inactive	
COc1ccccc1N1CCN(CC(O)COc2cccc3ccccc23)CC1 (stereo unspecified)			49.2 µM (active)				26.8 µM (active)	inactive	inactive
COC(=O)CS	inactive	inactive	inactive			inactive	inactive	inactive	
CCOC(=O)c1ccc(I)cc1		inactive	inactive		-4.74%	inactive		inactive	
C=C/C(C)=C/C/C=C(\C)CCC=C(C)C		inactive	inactive		-20.3%	inactive	inactive	inactive	

Structure (SMILES)	Potency [1]	outcome [2]	Potency [3]	Potency [4]	activity change, positive = activation [5]	Potency [6]	Potency [7]	Potency [8]	Potency [9]
O=C(/C=C/c1ccc(O)c(O)c1)O[C@@H]1C[C@@](OC(=O)/C=C/c2ccc(O)c(O)c2)(C(=O)O)C[C@@H](O)[C@@H]1O	inactive	inactive	inactive			inactive	inactive	inactive	
Oc1cccc(O)c1O	inactive	inactive			0.0681%	inactive	inactive	inactive	
O=C1Cc2ccccc2N1c1c(Cl)cccc1Cl		inactive			-43.8%	inactive	24.5 µM (active)	inactive	inactive
CN(C)CCC=C1c2ccccc2C=Cc2ccccc21	inactive		inactive		-12.5% [at 42.5 µM]	inactive		inactive	
CCC(=O)C1CC(C(C)C)CC=C1C (stereo unspecified)			inactive	inactive	5.57%	inactive	inactive	inactive	inactive
CCCCCCCCN	inactive	inactive	inactive			inactive	inactive	inactive	
O=C1c2ccccc2C(=O)c2c(O)c(O)cc(O)c21	inactive	inactive			-7.48%	inactive	inactive	inactive	
O=C1c2ccccc2C(=O)C1(O)O		inactive			-26.5%	inactive	inactive	inactive	50.8 µM (active)
C[C@@H](O[C@H]1OCCN(Cc2n[nH]c(=O)[nH]2)[C@H]1c1ccc(F)cc1)c1cc(C(F)(F)F)cc(C(F)(F)F)c1	21.3 µM (active)			23.7 µM (active)	-53.3% [at 42.5 µM]	21.3 µM (active)	16.9 µM (active)	inactive	
c1cc(N(CC2CO2)CC2CO2)ccc1Cc1ccc(N(CC2CO2)CC2CO2)cc1 (stereo unspecified)			inactive	21.7 µM (active)	-66.1%		34.7 µM (active)	inactive	
C=C1c2cccc(O)c2C(O)=C2C(=O)[C@]3(O)C(O)=C(C(N)=O)C(=O)[C@@H](N(C)C)[C@@H]3[C@@H](O)[C@H]12	inactive		inactive		-14.2% [at 42.5 µM]	inactive	inactive	inactive	
CCC(C)(C)OC		inactive	inactive		-8.72%	inactive	inactive	inactive	inactive
CCOc1cccc(-n2cc(C(=O)N3CCN(c4cc(C(=O)O)c5ccccc5c4)CC3)nc2-c2ccc(C)cc2)c1		inactive			-37.7%	inactive	inactive	inactive	
CCOC(=O)c1ccc(C#Cc2ccc3c(c2)C(C)(C)CCS3)nc1	inactive	inactive				inactive		inactive	
O=C(O)CCCCCCCCCCCBr		inactive	inactive	inactive		inactive	inactive	inactive	
Oc1cc2c(cc1O)[C@H]1c3ccc(O)c(O)c3OC[C@@]1(O)C2	inactive	inactive		49.2 µM (active)	-31.7%	49.6 µM (active)	inactive	inactive	
CC(C)=CCC/C(C)=C/CC/C(C)=C/C(=O)OCC(=O)[C@@]1(O)CC[C@H]2[C@@H]3CCC4=CC(=O)C=C[C@]4(C)[C@H]3[C@@H](O)C[C@@]21C			inactive		-50.7% [at 42.5 µM]		4.77 µM (active)	inactive	inactive
CCCCCCCC/C=C\CCCCCCCCCCCC(=O)O		inactive	inactive			inactive		inactive	inactive
Nc1ccc(N=Nc2ccccc2)c(N)c1	inactive	inactive	98.6 µM (active)				42.7 µM (active)	inactive	
